Screening results (PubChem BioAssay)
HT1080-NT tox: kills 2HG-producing HT-1080-NT fibrosarcoma cells | HT-1080-NT fibrosarcoma viability, CellTiter-Glo ATP luminescence, 48 h | Potency, µM (highest dose often 46.1 µM), for inactives: at the highest dose activity, negative = less viability, actives largely listed as cytotoxic | 360,000 tested, 1.6% active | AID 686970;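 note: NT is the 2HG producing partner of a matched IDH1 knockdown line; 0% = DMSO-treated cells and -100% = media-only wells without cells; nearly all actives have a fitted effect of over 55% in size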
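Viability by CellTiter-Glo luminescence after 48 h compound exposure at 37C of HT-1080-NT cells (750/well, RPMI, 5% FBS). % activity scaled between DMSO wells and medium-only wells, then curve-fitted and categorized by curve class.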
HepG2 viability: counter-screen for TGF-b inhibitors: cytotoxicity in HepG2 cells. HepG2 CAGA-GFP viability, ATP luminescence, 18 h. Potency, µM (highest dose often 46.1 µM), without a hit: top-dose activity change, negative = cytotoxicity, usual class: cytotoxic. 410,000 tested, 0.76% active. AID 588856
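CellTiter-Glo luminescence gave cytotoxicity after 18 hours at 37 degrees C. The cells were HepG2 CAGA-GFP in 1% FBS DMEM, stimulated with 500 pg/mL TGF-beta after compound addition. %Activity was normalised to no-cell wells (complete cell-killing) and DMSO (no toxicity), and curves were fitted and classified.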
TGFb SMAD3 inh: blocks TGF-b signaling | HepG2 CAGA-GFP TGF-b/SMAD3 reporter, GFP fluorescence, 18 h; TGF-beta stimulated, 500 pg/mL final | Potency, µM (top dose mostly 46.1 µM), for inactives: top-dose activity, negative = inhibition, hits mostly inhibitors | 410,000 tested, 1.2% active; note: % is set by controls: 0 for no effect and ±100 for the full control effect; nearly all actives have a fitted effect of over 65% in size
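Per well, imaged GFP fluorescence of HEPG2 CAGA-GFP cells gives the signal; cells get compound, then TGF-beta (500 pg/mL final), 18 h at 37 degrees C; %Activity versus -TGF-beta and +DMSO controls.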
HT1080 IDH1KD tx: toxicity to HT-1080 IDH1 knockdown cells (counter line). HT-1080 IDH1 knockdown viability, ATP luminescence, 48 h. Potency, µM (top dose mostly 46.1 µM), for inactives: at the top dose activity, negative = toxicity, most hits filed as cytotoxic. 360,000 tested, 2% active;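 note: 0% = DMSO wells and -100% = cell-free medium wells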
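In this qHTS, HT-1080 cells depleted of IDH1 are exposed for 48 h at 37 °C to compound titrations. Toxicity is scored from CellTiter-Glo luminescence, with DMSO as full viability and medium alone as none.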
ATXN viability: reduces viability in counter-screen for ATXN expression inhibitors. S2 cells (HEK-293 line with an ATXN2-luciferase reporter) viability, CellTiter-Fluor protease fluorescence, 24 h. Potency, µM (highest dose often 56.7 µM), usual class: cytotoxic. 400,000 tested, 0.49% active. AID 651635; note: nearly all actives have a fitted effect of over 40% in size
ATXN2 expr inh: inhibitors of ATXN2 expression; 360,000 tested, 0.72% active; Potency, µM (highest dose often 57 µM), for the others: at the top dose activity change, negative = inhibition, most hits filed as inhibitors; HEK-293 ATXN2-luciferase reporter, luminescence, 24 h; note: % is set by controls: 0 for no effect and ±100 for the full control effect; nearly all actives have a fitted effect of over 55% in size
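ATXN2-luciferase reporter cells (luciferase flanked by upstream and downstream ATXN2 gene portions) were treated 24 h at 37 °C with compounds at up to 57 uM. SteadyGlo luminescence gave expression; GF-AFC fluorescence gave viability.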
Active calls of the source: *; i = inactive; ? = inconclusive; . = no result given; [ ] = dose if it differs, or a comment. Sampled rows, rich in hits. Any-hit rate of the full collection: about 3.8%. Calls come from the whole dose curve; as a rule, active = well fitted curve in the direction sought with a large enough effect; inconclusive = small, poorly fitted or top-dose-only effect, or another doubt; inactive = no such curve, though single readings can be large; an effect the other way counts as inactive or inconclusive. Potency is the fitted concentration of half-maximal effect.

SMILES	HT1080-NT tox	HepG2 viability	TGFb SMAD3 inh	HT1080 IDH1KD tx	ATXN viability	ATXN2 expr inh
CCN1CCc2c(sc(NC(=S)NC(=O)c3cccc(F)c3)c2C(N)=O)C1	.	-14%	56%	.	.	.
CCOc1ccccc1NC(=O)Cn1nnc(C(=O)NCc2ccco2)c1N	?	-11%	?	0.041µM*	i	-21%
Cc1cc(-c2ccccc2)nc(N/N=C/c2ccc(O)cc2O)n1	?	-26%	?	2.1µM*	?	?
CC(=O)O[C@@H]1C(=O)O[C@@H]2[C@H]1OC(=O)[C@@H]2OC(C)=O	.	.	.	.	i	-18%
O=C1CCC(C(=O)OCC(=O)c2ccccc2)N1 (stereo unspecified)	17%	-4%	?	17%	i	-14%
Cn1cnc([N+](=O)[O-])c1S(=O)(=O)Nc1ccccc1	10µM*	-24%	-5%	?	i	1%
O=C(N/N=C/c1cccs1)c1n[nH]c2c1CCC2	7.3µM*	0%	-29%	6.5µM*	?	?
Cc1ccc2[nH]c3c(N4CCN(Cc5ccccc5)CC4)ncnc3c2c1	?	7.9µM*	?	21µM*	?	?
CCOC(=O)c1cc(C)n(CC2CCC(C(=O)Nc3cccc(C(C)=O)c3)CC2)c1C (stereo unspecified)	.	-25%	14µM*	.	.	.
COC(=O)c1cc(-c2c(-c3cc(OC)c(OC)c(OC)c3)noc2C)cc([N+](=O)[O-])c1	-2%	20%	?	-8%	i	-1%
CCCN1CCC(=NNc2ccc(S(=O)(=O)N(CC)CC)cc2[N+](=O)[O-])CC1	8.2µM*	-8%	?	5.8µM*	i	-20%
Cc1ccc(C(C(=O)NC(C)(C)C)N(CC2CCCO2)C(=O)c2csnn2)cc1 (stereo unspecified)	3%	-14%	19%	20%	i	-3%
COc1ccc(-c2ccc(C(=O)N(C)Cc3csc(C)n3)c(N3CCC(N4CCc5ccccc5C4)CC3)n2)cc1	.	.	.	.	i	.
Oc1ccc(C[C@H]2CNCCN2CCCCC2CCCCC2)cc1	23µM*	-111%	?	23µM*	?	0%
COc1ccccc1Cn1c(CNS(=O)(=O)c2cccc([N+](=O)[O-])c2)nc2cccnc21	.	-21%	?	.	.	.
CC(=O)Oc1ccc(C23c4ccccc4C2(OC(C)=O)c2cc(OC(C)=O)ccc23)cc1 (stereo unspecified)	7.3µM*	-17%	?	7.3µM*	?	?
O=C(NCCN1CCOCC1)c1cc(S(=O)(=O)Nc2ccccc2F)c(Cl)cc1Cl	7%	3%	8%	-1%	i	-10%
O=[N+]([O-])c1ccc(O)c(N=Cc2sc3ccccc3c2O)c1	-23%	-4%	-18%	?	28µM*	?
COC(=O)C1C=CC(OC2OC(COC(C)=O)C(OC(C)=O)C(OC(C)=O)C2OC(C)=O)n2c(=O)n(-c3ccccc3)c(=O)n21 (stereo unspecified)	?	-86%	?	5.8µM*	?	?
COC(=O)N/N=C/c1ccc([N+](=O)[O-])s1	-1%	-35%	?	?	i	-28%
COc1ccc(/C=C/c2nccc3c2[nH]c2ccccc23)cc1	.	-39%	-11%	.	.	.
O=CNc1c(Cl)cc2c(c1Cl)Cc1cc([N+](=O)[O-])ccc1-2	-1%	-32%	3.2µM*	-12%	i	-6%
COCCNc1nc(NCc2cc(-c3ccc(OC)cc3)no2)c2sccc2n1	?	-41%	?	13µM*	?	-22%
Cc1ccc(S(=O)(=O)Nc2ccc3nc(C)sc3c2)cc1	-13%	-16%	0%	-17%	i	-8%
Cc1ccc(CC(=O)NO)cc1	-2%	.	.	19%	.	.
SMILES	HT1080-NT tox	HepG2 viability	TGFb SMAD3 inh	HT1080 IDH1KD tx	ATXN viability	ATXN2 expr inh
O=C1CCCc2cc(S(=O)(=O)NCC3CCC(C(=O)Nc4ccccc4F)CC3)ccc2N1 (stereo unspecified)	.	-11%	-25%	.	i	-19%
CC1(Cc2ccc(OC(F)(F)F)cc2)C(=O)Nc2ccc(S(=O)(=O)NC3CCCCC3)cc21 (stereo unspecified)	13µM*	11µM*	?	12µM*	?	?
CCCOc1ncnc2c1[nH]c1ccc(OC)cc12	-18%	122%	0%	-10%	i	.
CCCC[C@@H]1Cc2[nH][nH]c(=O)c2[C@H](c2ccc3ccccc3c2)O1	0%	.	.	23µM*	i	3%
Cc1ccc(NC(=O)c2nc[nH]c2C(=O)NCCCCCNC(=O)OC(C)(C)C)cc1	?	-55%	?	-28%	.	?
Cc1c(C(=O)NCCN2CCOCC2)cnn1-c1nccc(-c2cc3ccccc3o2)n1	.	.	.	.	i	.
Cc1ccc(OCCn2cc(C=O)c3ccccc32)cc1	1%	-14%	11µM*	1%	i	?
Cc1cnc(-n2ncc(C(=O)NCCc3cccnc3)c2C)nc1-c1cccs1	.	.	.	.	i	.
NC(=O)/C=C\C(=O)Nc1cccc(C(F)(F)F)c1	?	-34%	?	10µM*	i	-33%
Cc1ccc(C)c(NC(=O)CC2NCCNC2=O)c1 (stereo unspecified)	.	-3%	10%	.	i	24%
COc1ccc([C@H]2CC(=O)C=C(c3c(OC)cccc3OC)C2)cc1	4.6µM*	-20%	-6%	5.8µM*	i	-17%
Cc1ccc(O)c(NC(=O)CSc2ccc(Cl)cc2)c1	-5%	-34%	?	-11%	i	0%[11.3 µM]
Cc1cc(C(=O)CCl)c(C)n1CCc1ccc(F)cc1	5.8µM*	-72%	?	5.2µM*	.	?
Cc1ccc(OCCn2c(C3CC(=O)N(Cc4ccc(F)cc4)C3)nc3ccccc32)c(C)c1 (stereo unspecified)	.	18µM*	?	.	?	?
CCNC(=O)NCCCOc1cccc(CN2CCCCC2)c1	.	.	.	.	i	6%
O=C(c1cc2sccc2n1Cc1ccccc1)N1CCN(c2nc3ccccc3s2)CC1	-5%	3%	2%	8.2µM*	i	?
COc1ccccc1-c1nnc2sc(-c3cnccn3)nn12	8%	8%	1%	9%	i	-23%
COc1ccc(C(=O)c2ccccc2)c(O)c1	7%	2%	?	5%	i	14%
COc1ccc(-c2cc(C(=O)N3CCCC3)no2)cc1	-5%	-17%	-20%	-17%	i	8.9µM*
N=C1SCC(=O)N1c1ncc(Cc2ccc(F)cc2)s1	?	-27%	?	16µM*	?	?
Cc1nn(CC(=O)Nc2cc(F)ccc2F)c(=O)c2cccn12	.	1%	33%	.	.	.
